Screening results: PubChem, SRMLSC
MRP reversal: compounds reversing MRP-mediated drug resistance; H69AR cells + 2 uM doxorubicin, CellTiter-Glo, 72 h; differential viability (reversal), % at 10 µM; hit rate 0.04% among 85,000; AID 602;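 active = viability drop by adding the cancer drug above about 55%, with treated viability meeting a 40% cutoff, limit read from the data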;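 also: viability without doxorubicin minus viability with 2 µM doxorubicin for each compound; larger differential means the compound sensitizes cells more to doxorubicin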
MRP-1 activ: activates MRP-1. H69AR cells + doxorubicin, viability rescue, CellTiter-Glo. viability increase, % at 10 µM. hit rate 0.61% among 140,000. AID 799;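 active = viability gain under doxorubicin at or above a set limit, the compound median plus 3 SD, cut at about 4.7% in these data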;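 also: MRP-1 overexpressing cells given doxorubicin 25 µM after compound pretreatment; 18-22 h compound pretreatment then 72 h with doxorubicin before readout; 0% = doxorubicin-only wells and 100% = vehicle-treated cells without doxorubicin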
Starred values were filed as active, the others as inactive. Hits are enriched below; roughly 0.65% of the tested compounds scored in any of these assays.

Screening CCN(CC)CCN1C(=O)C(=O)/C(=C(/O)c2cccc(OC)c2)C1c1ccccn1 (stereo not given) returned MRP reversal 2 and MRP-1 activ -2.
O=C(Cc1ccccc1F)Nc1cccc2cccnc12 was read as MRP-1 activ 5.9*.
For CCc1nnc2n1N=C(c1ccc(-c3cc(Cl)ccc3Cl)o1)CS2 the results were MRP reversal -4 and MRP-1 activ -3.
For CNc1sc(C(=O)c2cccs2)c(N)c1-c1nc2ccccc2s1 the results were MRP reversal -14 and MRP-1 activ 9.0*.
`O=C(CSCC(=O)N1CCCCC1)Nc1nc(-c2ccccc2)c(-c2ccccc2)s1` gave MRP-1 activ -2.
Screening O=C(NC(=S)Nc1ccccn1)c1cc(-c2ccccc2)nc2ccccc12 returned MRP-1 activ 7.5*.
For COCc1cc(C)nc(OCC(=O)N/N=C/c2ccc(-c3cc([N+](=O)[O-])ccc3C)o2)c1C#N the results were MRP-1 activ 4.7*.
For COc1ccc(CCNC(=O)Cn2cc(C(F)(F)F)cc(Cl)c2=O)cc1OC the results were MRP-1 activ -2.
C=CCn1c(COc2ccc(Cl)cc2)nnc1SCC(=O)NCC(=O)OCC was read as MRP reversal -2 and MRP-1 activ 0.
Screening Cc1nc(=O)c(-c2ccccc2)c(C)n1-c1ccc(S(N)(=O)=O)cc1 returned MRP reversal 9 and MRP-1 activ 6.8*.
`C=C(Cl)COc1ccc2c(CCCC)cc(=O)oc2c1` gave MRP reversal 18 and MRP-1 activ 6.2*.
Cc1cc(N(CC(=O)NC(C)C)S(C)(=O)=O)ccc1Br was read as MRP-1 activ -2.
Screening N#Cc1nc(COc2ccc(Br)cc2)oc1N1CCCC1 returned MRP reversal -7 and MRP-1 activ 7.3*.
Screening CC1CCC(NC(=O)Cn2c3c(c(-c4ccccc4Cl)cc2=O)CCC3)CC1 (stereo not given) returned MRP reversal -1 and MRP-1 activ 8.2*.
CN(C)CCCNC(NC(=O)c1cccs1)C(Cl)(Cl)Cl (stereo not given) was read as MRP-1 activ 0.
CCOC(=O)C1CCCN(Cc2ccc(O)c(OC)c2)C1 (stereo not given) was read as MRP reversal -5 and MRP-1 activ -1.
Screening N#C/C(=C\c1ccc(F)cc1)c1n[nH]c(Cn2cncn2)n1 returned MRP reversal -22 and MRP-1 activ -3.
`COc1ccc(CCNC(=O)CSc2nnc(NC(C)=O)s2)cc1OC` gave MRP-1 activ -2.
`CCCc1nn(C)c(C(=O)Nc2ccc3ccccc3c2)c1Cl` gave MRP-1 activ -1.
Screening O=C(CSc1nnc2c3ccccc3c3ccccc3c2n1)Nc1ccccc1F returned MRP-1 activ -3.
For O=C(CN1C(=O)COc2ccccc21)N(Cc1cccnc1)Cc1ccccc1F the results were MRP reversal 12 and MRP-1 activ -4.
`O=C(NCc1ccccn1)c1cn(CCc2ccccc2)nn1` gave MRP reversal 57* and MRP-1 activ 0.
Screening CCCCCCn1c(O)c(/C=C2\C=NN=C2c2ccccc2)sc1=S returned MRP-1 activ 5.3*.
CN1CCN(Cc2nc3c(c(=O)n(C)c(=O)n3C)n2CCc2ccccc2)CC1 was read as MRP reversal 9.
For O=C(CN1C(=O)/C(=C/c2ccccc2)SC1=S)Nc1ncc(Cc2ccccc2)s1 the results were MRP-1 activ 5.3*.
`CC(C)COC(=O)/C(C#N)=C/c1c[nH]c2ccccc12` gave MRP-1 activ -2.
O=C1CN(C(=O)COC(=O)c2cccc(OCc3ccccc3)c2)c2ccccc2N1 was read as MRP-1 activ -1.
For CCCCn1c(O)c(/C=C2\C=NN=C2c2ccccc2)sc1=S the results were MRP-1 activ 4.
Screening CCC(C)NC(=O)COC(=O)c1oc2ccccc2c1CSc1ccc(Cl)cc1 (stereo not given) returned MRP-1 activ -1.
Cc1cccn2c(=O)c(C=NCc3ccco3)c(Nc3ccc(Cl)cc3)nc12 was read as MRP reversal -2.
Cc1cccc(C2NC(c3cccc(C)c3)C([N+](=O)[O-])C(C)(C)C2[N+](=O)[O-])c1 (stereo not given) was read as MRP-1 activ -2.
`c1ccc(N2CCN(c3nc(-c4ccccn4)nc4ccccc34)CC2)cc1` gave MRP-1 activ -6.
`Oc1c(C(c2cccs2)N2CCC3(CC2)OCCO3)sc2ncnn12` (stereo not given) gave MRP reversal 1 and MRP-1 activ 4.
COC(=O)c1ccc(NC(=O)C(=O)N2CCN(C(=S)Nc3cccc(OC)c3)CC2)cc1 was read as MRP-1 activ 6.2*.
COc1ccc(C(=O)NCc2ccc3c(c2)OCO3)cc1S(=O)(=O)N(C)Cc1ccccc1 was read as MRP-1 activ 7.3*.
Screening Cc1cc2n(n1)C(c1ccccc1)CC(c1ccc(Br)cc1)=N2 (stereo not given) returned MRP-1 activ 5.5*.
For CCOC(=O)N1CCN(C(=S)Nc2ccc3nc(N4CCN(CC)CC4)cc(C)c3c2)CC1 the results were MRP-1 activ -4.
`Cc1noc(NS(=O)(=O)c2ccc(NC(=O)C34CC5CC(C3)CC(n3cnc(Br)n3)(C5)C4)cc2)c1C` gave MRP-1 activ 1.
CCN(CC)S(=O)(=O)c1cccc(C(=O)c2c(C)cc3ccccn23)c1 was read as MRP-1 activ 4.8*.
Screening CCNc1ccc(C(=O)OCC(=O)NCc2ccc(C)cc2)cc1[N+](=O)[O-] returned MRP-1 activ 0.
Screening Cc1cccc(COc2ncnc3nc[nH]c23)c1 returned MRP-1 activ -2.
`O=C(O)/C=C/C(=O)NC1CCS(=O)(=O)C1` (stereo not given) gave MRP-1 activ -1.
`Cn1c(=O)c(NCCO)c2c3c(cccc31)C(=O)c1ccccc1-2` gave MRP reversal -13 and MRP-1 activ -4.
For O=C1CSC(=S)N1N=C1CCCCCC1 the results were MRP-1 activ 5.9*.
Cc1nn(CC(=O)Nc2cccc(S(N)(=O)=O)c2)c(C)c1[N+](=O)[O-] was read as MRP-1 activ -1.
Screening Cc1ccc(CSCc2nnc(SCC(=O)N3CCN(c4ccccc4)CC3)n2C)cc1 returned MRP-1 activ 5.0*.
Screening CCCCCn1c(CN2CCCCC2C)nc2c1c(=O)n(C)c(=O)n2C (stereo not given) returned MRP reversal -2 and MRP-1 activ 6.0*.
Screening CCC1(C)C(Nc2c(C)cccc2C)=NC(=S)N1c1ccc(NC(C)=O)cc1 (stereo not given) returned MRP-1 activ 2.
`Cc1c(OCC(=O)OC(C)C)ccc2c3c(c(=O)oc12)CCC3` gave MRP reversal 7 and MRP-1 activ 4.
Screening CCOc1ccc(S(=O)(=O)NN)cc1 returned MRP-1 activ 2.
`Cc1noc(/C=C/N(C)C)c1S(=O)(=O)N1CCCC(C(=O)NCc2ccccc2Cl)C1` (stereo not given) gave MRP reversal 8 and MRP-1 activ 7.6*.
For Oc1ccccc1/C=N/n1cnn(Cc2ccccc2Cl)c1=S the results were MRP-1 activ -1.
CC(C)(C)C1CCC(C(=O)OCC(=O)c2ccc[nH]2)CC1 (stereo not given) was read as MRP-1 activ 1.
